From PubChem BioAssay
C diff HTS: C. difficile growth inhibition. Clostridium difficile clinical isolate growth, OD600, 24 h; active compounds read low. growth activity, negative = inhibition, % at 16 µg/mL (by protocol). 0.25% of 86,000 active. AID 1259249;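 active means mean growth activity at or below -80% and every replicate also at or below -80%; inconclusive means mean at or below -80% but some replicate above -80%; inactive means mean growth activity above -80%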;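 further: 0% = DMSO wells and -100% = levofloxacin 16 µg/mL wells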
T cruzi growth: blocks T. cruzi growth in NIH3T3 culture | 5.9% of 77,000 active | inhibition, % at 8.34 µM | T. cruzi beta-gal in NIH3T3, GalScreen luminescence, 90 h | AID 624255;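 active means mean inhibition above about 93%, with at least 55% of replicates each passing it, limit read from the data, passing the limit was not always enough; inconclusive means only one of those two conditions holds; inactive means neither condition holds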
Pf Dd2 growth: P. falciparum Dd2 growth inhibition; SYBR Green, 72 h; active compounds read low; activity change, % at 10 µM; 2.3% of 94,000 active; in the data active means activity change below about -80%; inconclusive means no clear call, values can overlap the other calls
Active calls of the source: *; ? = inconclusive; nt = not tested or not shown; ! = a repeat was not active. Hits are enriched below; roughly 6.7% of the tested compounds scored in any of these assays.

SMILES | C diff HTS | T cruzi growth | Pf Dd2 growth
CCOC(=O)N(C)C[C@H]1OCc2cn(nn2)CCCC(=O)N([C@@H](C)CO)C[C@H]1C | 3 | -5 | 3
CCCNC(=O)N1C[C@H]2[C@@H](c3ccccc31)[C@@H](CO)N2C(=O)Cc1ccccn1 | -3 | 28 | 13
COc1ccc(C#Cc2ccc([C@@H]3[C@H]4CN(S(=O)(=O)c5ccccc5)CCCCN4[C@H]3CO)cc2)cc1 | 13 | 46 | -59
COc1ccc(NC(=O)Nc2cccc3c2O[C@H](CN(C)C(=O)Nc2cccc4ccccc24)[C@H](C)CN([C@@H](C)CO)C3=O)cc1 | 14 | 11 | -88*
C[C@H]1CN([C@@H](C)CO)C(=O)Cc2cc(NC(=O)C3CC3)ccc2O[C@H]1CN(C)Cc1ccc(C(F)(F)F)cc1 | 8 | 37 | -80*
Cc1ccc(S(=O)(=O)Nc2ccc3c(c2)C(=O)N([C@@H](C)CO)C[C@@H](C)[C@@H](CN(C)Cc2ccc(C(F)(F)F)cc2)OCCCC[C@H](C)O3)cc1 | -3 | nt | -81*
COc1ccc2c3c([nH]c2c1)[C@H](CO)N(Cc1ccc(Cl)cc1)CC31CCN(Cc2nccs2)CC1 | 5 | nt | -93*
C[C@H]1CCCCO[C@H](CN(C)S(=O)(=O)c2ccccc2)[C@@H](C)CN([C@@H](C)CO)C(=O)c2cc(NC(=O)C3CCCCC3)ccc2O1 | -7 | 36 | -84*
COCC(=O)Nc1ccc2c(c1)OC[C@@H](C)N(Cc1cccc(F)c1)C[C@H](C)[C@H](OC)CN(C)C2=O | nt | 46 | -29
C[C@H](CO)N1C[C@H](C)[C@H](CN(C)Cc2ccc(C(=O)Nc3ccccc3N)cc2)Oc2c(NS(=O)(=O)c3ccccc3)cccc2C1=O | -4 | nt | -86*
OC[C@H]1[C@@H](c2ccc(C#CC3(O)CCCC3)cc2)[C@H]2CN(Cc3ccncc3)CCCCN21 | 0 | 5 | 0
O=C(c1ccc2c(c1)OCO2)N1CC(=O)N2[C@H](C1)[C@H](c1ccc(C#Cc3ccccc3)cc1)[C@@H]2CO | 2 | nt | 1
CCC(=O)N[C@@H]1CC[C@H](CCNC(=O)Nc2ccc(C(F)(F)F)cc2)O[C@@H]1CO | nt | 37 | -27
C[C@H](CO)N1C[C@H](C)[C@H](CN(C)Cc2ccc3c(c2)OCO3)Oc2ccc(NS(C)(=O)=O)cc2CC1=O | -1 | 27 | 35
CCCC(=O)N1CC2(C1)CN(Cc1ccccc1F)[C@H](CO)c1c2c2ccc(OC)cc2n1C | 6 | nt | -87*
C[C@H](CO)N1C[C@H](C)[C@H](CN(C)S(=O)(=O)c2ccccc2)Oc2ccc(NS(=O)(=O)c3ccccc3)cc2C1=O | -8 | -11 | -12
O=C(C1CCCC1)N1CC[C@H]2[C@H](CO)Nc3ccc(-c4cccc(F)c4)cc3[C@H]21 | 28 | nt | -49
O=C(c1cccc(F)c1)N1CC(=O)N2[C@H](CO)[C@H](c3ccc(-c4cccnc4)cc3)[C@H]2C1 | 1 | nt | -86*
CO[C@H]1CN(C)C(=O)c2ccc(NC(=O)Nc3cc(Cl)cc(Cl)c3)cc2OC[C@@H](C)NC[C@H]1C | -53 | -27 | -24
COc1ccc2c3c(n(C)c2c1)[C@H](CO)N(C(=O)c1ccccc1)CC31CCN(C(=O)c2ccccc2)CC1 | -8 | nt | -88*
COc1ccc(S(=O)(=O)N(C)C[C@@H]2OCc3ccccc3-c3c(n(C)c4ccccc34)C(=O)N([C@H](C)CO)C[C@H]2C)cc1 | nt | 89 | -78
CCNC(=O)C[C@@H]1CC[C@H]2[C@H](COc3ccc(NC(=O)c4ccc(F)cc4)cc3C(=O)N2C)O1 | 14 | 29 | -8
Cc1noc(C)c1S(=O)(=O)Nc1ccc2c(c1)CC(=O)N([C@@H](C)CO)C[C@H](C)[C@@H](CN(C)Cc1ccncc1)O2 | 0 | -41 | 19
C[C@H](O)C#Cc1cnc2c(c1)C(=O)N([C@@H](C)CO)C[C@@H](C)[C@H](CN(C)Cc1cccc(F)c1)O2 | -1 | 25 | -2
C[C@@H]1CN([C@@H](C)CO)C(=O)c2cccc(NC(=O)c3nc4ccccc4s3)c2O[C@@H]1CN(C)C(=O)Nc1cccc2ccccc12 | nt | 41 | -88*
SMILES | C diff HTS | T cruzi growth | Pf Dd2 growth
COC(=O)[C@H]1[C@H](CO)[C@H]2Cn3c(ccc(-c4ccccc4OC)c3=O)[C@H]2N1C(=O)c1cccnc1 | 2 | -6 | 7
C[C@H](CO)N1C[C@H](C)[C@H](CN(C)C(=O)Cc2ccccc2)OCCCC[C@H](C)Oc2ccc(NC(=O)Nc3ccc(F)cc3)cc2C1=O | -3 | 40 | 50
CC=Cc1ccc2n(c1=O)C[C@@H]1[C@@H](CO)[C@H](C(=O)NCCC)N(CC3CCOCC3)[C@H]21 (mixture of isomers) | -1 | 70 | -4
C[C@@H]1CN([C@H](C)CO)S(=O)(=O)c2ccc(C#Cc3ccc(F)cc3)cc2O[C@H]1CN(C)C(=O)NC1CCCC1 | 17 | 86 | 4
COc1ccc2c3c([nH]c2c1)[C@@H](CO)N(Cc1nccs1)CC31CN(C(=O)C2CCCC2)C1 | 1 | nt | 3
CCc1nc(N2[C@H](C#N)[C@H](c3ccccc3-c3ccccc3F)[C@H]2CO)sc1C | -5 | nt | -86*
C[C@@H](NC(=O)[C@H]1N[C@H]2c3ccc(-c4ccncc4)c(=O)n3C[C@H]2[C@@H]1CO)c1ccccc1 | 4 | 58 | -3
CS(=O)(=O)N1[C@H](C#N)[C@H](c2ccccc2-c2ccc(F)cc2)[C@H]1CO | -15 | nt | -86*
C[C@@H]1CN([C@H](C)CO)C(=O)c2cccc(NC(=O)C3CCOCC3)c2O[C@@H]1CN(C)C(=O)Nc1ccc(C(F)(F)F)cc1 | -6 | 82 | -15
C[C@H](CO)N1C[C@H](C)[C@H](CN(C)S(=O)(=O)c2ccc(Cl)cc2)Oc2c(NC(=O)c3nc4ccccc4s3)cccc2C1=O | 5 | 60 | -41
CCNC(=O)C[C@@H]1CC[C@@H]2[C@H](COC[C@H](O)CN2C(=O)Nc2ccc(C(F)(F)F)cc2)O1 | -97*! | 18 | -18
COc1cccc(S(=O)(=O)N2CCCCN3[C@@H](CO)[C@@H](c4ccc(C5=CCCCC5)cc4)[C@@H]3C2)c1 | -10 | 73 | -84*
CCCNC(=O)C[C@H]1CC[C@H]2[C@@H](COC[C@H](O)CN2Cc2ccc(Cl)c(Cl)c2)O1 | 4 | -22 | -5
CN(C)C(=O)c1ccc(-c2ccccc2[C@H]2[C@@H](C#N)N(C(=O)C3CC3)[C@@H]2CO)cc1 | 1 | nt | 37
CO[C@@H]1CN(C)C(=O)c2ccc(NC(=O)C3CC3)cc2OC[C@H](C)N(C(=O)c2cccnc2)C[C@H]1C | nt | 42 | 34
N#C[C@@H]1[C@H](c2ccc(C#CC3CCCC3)cc2)[C@@H](CO)N1C(=O)c1cccc(F)c1 | 49 | nt | -55
CN(C)C(=O)c1cccc(-c2ccc([C@@H]3[C@@H](C#N)N(C(=O)C4CCC4)[C@@H]3CO)cc2)c1 | 1 | 89 | 31
C[C@@H]1CN([C@H](C)CO)C(=O)c2cccc(NS(=O)(=O)c3ccc(F)cc3)c2O[C@H]1CN(C)C(=O)Nc1ccc2c(c1)OCO2 | -2 | 61 | -23
N#C[C@H]1[C@H](c2ccc(C3=CCCCC3)cc2)[C@H](CO)N1C(=O)NC1CCCC1 | -10 | nt | -37
COc1ccc2c3c([nH]c2c1)[C@@H](CO)N(C(=O)c1ccc(F)cc1)CC31CN(S(=O)(=O)c2cccs2)C1 | 16 | nt | -5
O=S(=O)(c1ccccc1)N1CCCCN2[C@@H](CO)[C@@H](c3ccc(C#Cc4ccccc4)cc3)[C@@H]2C1 | 33 | 70 | -38
COc1cccc(S(=O)(=O)N2CC[C@H]3[C@@H](CO)N(C)c4ccc(C#Cc5ccc(F)cc5)cc4[C@H]32)c1 | -99* | 35 | -34
